Screening results: PubChem, National Center for Advancing Translational Sciences (NCATS)
The list is not random: actives were taken first. Their share in the collection is about 4.3%.
GLP-1R inv ag: GLP-1 receptor (human) inverse agonism. P43220. HEK293 GLP-1R CRE-luciferase, luminescence, 24 h; GLP-1R form is constitutively active. Potency, µM (top dose mostly 38.3 µM), actives largely listed as inhibitors. 1.6% of 410,000 active. AID 624417; note: nearly all actives have a fitted effect of over 55% in size
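Seeding at 200 cells/uL, 12 h culture, 24 hr compound treatment, then luciferase reagent and a luminescence read; cells are HEK293 stably expressing a constitutively active GLP-1R plus cAMP-responsive luciferase.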
D3 antag: antagonists of human D3 dopamine receptor. AID 652054. D3R cells, DiscoveRx beta-arrestin luminescence, antagonist mode; stronger effect = lower value. max response, negative = inhibition, %. 2.5% of 360,000 active. P35462; in the data active = max response below about -50%; inconclusive = no clear call, values can overlap the other calls
Target sequence (P35462 whole entry, looked up): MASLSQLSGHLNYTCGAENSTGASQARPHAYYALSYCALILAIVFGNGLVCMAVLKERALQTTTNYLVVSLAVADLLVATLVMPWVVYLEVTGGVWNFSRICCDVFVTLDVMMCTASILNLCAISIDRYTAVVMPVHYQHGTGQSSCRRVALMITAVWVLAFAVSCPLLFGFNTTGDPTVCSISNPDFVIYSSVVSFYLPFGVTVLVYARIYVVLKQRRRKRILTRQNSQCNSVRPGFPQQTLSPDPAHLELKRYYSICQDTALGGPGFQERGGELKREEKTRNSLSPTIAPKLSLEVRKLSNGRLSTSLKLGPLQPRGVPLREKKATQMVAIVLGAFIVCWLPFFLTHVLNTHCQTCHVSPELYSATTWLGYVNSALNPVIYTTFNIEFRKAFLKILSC
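Cells expressing the human receptor were seeded at 1500 cells/well, incubated overnight at 37 degrees C in 5% CO2, then exposed to library compounds with dopamine controls for 90 minutes at 37 degrees C before luminescent detection.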
GLP-1R agonist: activates the human GLP-1 receptor | P43220 | 0.007% of 380,000 active | HEK293 GLP-1R CRE-luciferase, luminescence, 4-6 h; cells express a hypersensitive GLP-1R form | Potency, µM (series often up to 45.6 µM), actives largely listed as activators
D3 ag: agonists of human D3 dopamine receptor; P35462; D3R DiscoveRx beta-arrestin cells, luminescence, 90 min; max activation, %; 0.58% of 410,000 active; in the data active = max activation above about 30%
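Agonist mode: compounds and dopamine controls were applied to plated cells for 90 min at 37 degrees C after an overnight attachment at 1500 cells/well. Luminescent read-out followed 30 - 60 minutes at room temperature with DiscoveRx detection reagent.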
Large screens that a line does not name were inactive. Unless noted, calls come from the whole dose curve; as a rule, active = well fitted curve in the direction sought with a large enough effect; inconclusive = small, poorly fitted or top-dose-only effect, or another doubt; inactive = no such curve, though single readings can be large; an effect the other way counts as inactive or inconclusive.

O=C(c1ccc([N+](=O)[O-])cc1)N(Cc1ccccc1)c1ccccn1	D3 antag -54.7
COc1ccc(C(=O)N2CC(=O)Nc3ccc(C)cc3C2c2ccccc2)c(OC)c1 (centres undefined)	none (no result: D3 antag, GLP-1R agonist)
CCCCCCn1cc(C(=O)O)c(=O)c2ccccc21	D3 antag -62.5
CC(=O)N1N=C(c2ccc(Br)cc2)CC1c1cccc([N+](=O)[O-])c1 (centres undefined)	GLP-1R inv ag 11.2µM
c1ccc2c(-c3c[nH]c4ccccc34)c3ccccc3nc2c1	GLP-1R inv ag inconclusive, D3 antag -53
CCc1ccc2nc(N(CCCN(C)C)C(=O)c3ccc(S(=O)(=O)N4CCCC4)cc3)sc2c1	GLP-1R inv ag inconclusive
CC(=O)c1cc2c(cc1NC(=O)c1c(C)nn(-c3ccc(C)cc3)c1-n1cccc1)OCO2	none (no result: D3 antag, GLP-1R agonist)
O=C1CCC[C@@H]2C[C@@]3(C[C@@H]4CCN1[C@H]24)Nc1cc(Cl)ccc1NC3=NCc1ccccc1	none
CC1(C(=O)Nc2cccc3c2CCCC3)CCN1C(=O)CCC1CCCC1 (centres undefined)	GLP-1R inv ag 11µM
O=C(Cn1c(=O)n(Cc2ccco2)c(=O)c2ccccc21)Nc1ccc(Cl)cc1Cl	none (no result: D3 antag)
C/C(=N\NC(=S)NCc1ccccc1)c1cccc(Br)c1	GLP-1R inv ag 8.9µM
CCC1CN(S(=O)(=O)c2cc(-c3cc(C)no3)ccc2C)c2cc(Cl)ccc2O1 (centres undefined)	none (no result: D3 antag, GLP-1R agonist)
CCOC(=O)Nc1nnc(/C=C/c2ccc(OC)cc2)s1	D3 antag -56
COCCNC(=O)C(c1ccc(C)cc1)N(Cc1ccco1)C(=O)CCC(=O)Nc1ccccn1 (centres undefined)	D3 antag -89
CC(C)CNc1nc(NC(C)(C)C)nc(Oc2ccc(=O)n(-c3ccccc3)n2)n1	none (no result: D3 antag, GLP-1R agonist)
Cc1ccc(C(=O)NCCSc2c(C)[nH]c3ccccc23)cc1[N+](=O)[O-]	GLP-1R inv ag 10µM
COc1cc(C(Nc2ccccn2)c2ccc3ccc(C)nc3c2O)cc(OC)c1O (centres undefined)	D3 antag inconclusive
CCOc1ccc(CNC(=O)C2CCN(C(=O)N3CC(CC)Oc4ccccc43)CC2)cc1 (centres undefined)	none (no result: D3 antag, GLP-1R agonist)
Clc1ccc(OCCCNCc2ccccc2)c(Br)c1	GLP-1R inv ag inconclusive, D3 antag -79
COc1ccc(OC)c(NC(=O)c2cc3c(=O)oc4ccccc4c3s2)c1	none (no result: D3 antag)
Cc1ccc(CN2CCN(/N=C/c3cc([N+](=O)[O-])ccc3Cl)CC2)cc1	GLP-1R inv ag inconclusive, D3 antag -60.5
CC(=O)OCC1=C[C@@H]2OC(=O)C3=CO[C@@H](O[C@@H]4O[C@H](CO)[C@@H](O)[C@H](O)[C@H]4O)[C@H]1[C@@H]32	D3 ag 70
COc1ccc2cc1Oc1cc3c(cc1OC)CC[N+](C)(C)[C@H]3Cc1ccc(cc1)Oc1c(OC)c(OC)cc3c1[C@@H](C2)[N+](C)(C)CC3	none (no result: GLP-1R inv ag, D3 antag, GLP-1R agonist)
Cn1c(SCC(=O)N2CCN(c3ccccc3)CC2)nnc1-c1c[nH]c2ccccc12	GLP-1R inv ag inconclusive
Cc1ccc(NNC(=O)c2ccno2)c(C)c1	GLP-1R inv ag inconclusive, D3 ag 35
COC(=O)C1(C(=O)OC)c2ccccc2N(S(=O)(=O)c2ccc(C)cc2)C1CC(C)=O (centres undefined)	none (no result: GLP-1R agonist)
COc1ccc(CN(C(=S)Nc2ccccc2)C2CC(=O)N(c3ccc(F)cc3)C2=O)cc1 (centres undefined)	GLP-1R inv ag inconclusive
COc1ccc(NC(=O)N(CCC(C)C)C(C)c2ccccn2)c(OC)c1 (centres undefined)	GLP-1R inv ag inconclusive, D3 antag -53.0
CC(C)(C)c1ccc(C(=O)CSc2nc3ccccc3c(=O)[nH]2)cc1	GLP-1R inv ag inconclusive, D3 ag 34.1
CCCCn1nnnc1C1(C)CCC(=O)N1CCCn1ccnc1 (centres undefined)	D3 antag -105.5
CSCC(C)N1CCC(n2nccc2NC(=O)CCCc2ccccc2)CC1 (centres undefined)	none
CCCC[C@@H]1CNCCN1CCc1cc(C(F)(F)F)cc(C(F)(F)F)c1	GLP-1R inv ag 11µM
O=C(CCCn1c(=O)c2cccn2c2cccnc21)Nc1ccccc1Br	none (no result: D3 antag, GLP-1R agonist)
O=C(CN1C(=O)C2CCCCN2c2ccc(C(=O)N3CCCC3)cc21)NCc1cccc(Cl)c1 (centres undefined)	none (no result: D3 antag, GLP-1R agonist)
CC(=O)c1ccc(NC(=O)c2ccc(CN3C(=O)CCn4nc(C)cc43)cc2)cc1	none (no result: D3 antag, GLP-1R agonist)
CCCCN(C)CCNC(=S)Nc1ccc2nc(N3CCN(CC)CC3)cc(C)c2c1	GLP-1R inv ag 1.12µM, D3 antag inconclusive
O=C(C(Cc1ccccc1)N1C(=O)c2ccccc2C1=O)N1c2ccccc2CCc2ccccc21 (centres undefined)	GLP-1R inv ag 12.6µM, D3 antag inconclusive
COc1ccccc1Nc1nn2c(=O)c3ccc(C(=O)NCCc4ccccc4)cc3nc2s1	GLP-1R inv ag inconclusive (no result: D3 antag, GLP-1R agonist)
N/C(=N\OC(=O)c1ccccc1Br)c1ccc([N+](=O)[O-])cc1	D3 antag -71
CCOC(=O)c1sc2ncn(CC(=O)Nc3ccc(OC)c(Cl)c3)c(=O)c2c1C	none (no result: D3 antag)
COC(=O)c1ccc2nc(-c3ccc(F)cc3)c(CC3CCCCC3)n2c1	GLP-1R inv ag inconclusive
O=C(/C=C/c1ccccc1)c1ccc2ccccc2c1	GLP-1R inv ag inconclusive, D3 antag -51
O=C1Cc2ccccc2C(c2ccc(Cl)cc2Cl)N1 (centres undefined)	GLP-1R inv ag inconclusive
COc1ccc(NC(=O)Nc2cccc3ccccc23)c(OC)c1	none
OC(C#CCN1CCCC1)c1ccccc1 (centres undefined)	none
CC(CC(=O)Nc1ccc(Cl)c([N+](=O)[O-])c1)c1ccccc1 (centres undefined)	GLP-1R inv ag inconclusive, D3 antag -57
O=C(CSc1nc2ccccc2s1)N1N=C(c2cccs2)CC1c1ccc(F)cc1 (centres undefined)	GLP-1R inv ag 4µM
O=[N+]([O-])c1ccc(N/N=C/c2cccc(O)c2O)c(S(=O)(=O)N2CCOCC2)c1	D3 antag -64
CCOC(=O)/C(C)=N/NC(=O)c1ccc([N+](=O)[O-])cc1	none
COc1ccc(Cl)cc1N1CCN(CCNC(=O)Nc2ccccc2C)CC1	D3 antag -131
CC(=O)c1ccc(OCc2cn(CC(=O)c3ccc(O)cc3)nn2)c(C)c1	none
COc1ccc(NC(=S)NC(NC(=O)c2cccc(C)c2)C(Cl)(Cl)Cl)c([N+](=O)[O-])c1 (centres undefined)	GLP-1R inv ag 8.9µM, D3 antag -82
COc1ccccc1N1CCN(Cc2cn[nH]c2-c2ccc(F)cc2)CC1	D3 antag -66.8
CC(C)CC(=O)Nc1ccc(C(=O)OCc2cc(=O)n3nc(C(C)C)sc3n2)cc1	none (no result: D3 antag, GLP-1R agonist)
COc1ccc(-n2nc(C(=O)NCCc3ccc(Cl)cc3)c3c4ccccc4n(C)c3c2=O)cc1	none (no result: D3 antag, GLP-1R agonist)
O=C(COc1ccc(Cl)cc1)NCc1ccccc1	none
Cc1cc(C)c(NC(=O)c2ccc(CN3CCc4ccccc4C3)cc2)c(C)c1	GLP-1R inv ag inconclusive, D3 antag -52.8
Cc1ccccc1OCC(O)CN1CCN(CC(O)COc2ccccc2C)CC1 (centres undefined)	GLP-1R inv ag 8.9µM, D3 antag -57
